# Sampled rows, rich in hits. Any-hit rate of the full collection: about 1.4%.
# TrxR1 substrate – substrates of rat thioredoxin reductase 1 | O89049 | purified TrxR1 substrate turnover, NADPH consumption readout | Potency, µM (series often up to 114 µM), without a hit: at the highest dose activity change, negative = substrate turnover | 0.01% of 390,000 active | AID 588456; also: potency is read from the fitted curve at half-maximal effect; nearly all actives have a fitted effect of over 50% in size
#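 Rat TrxR1, dispensed at 90 nM, was prereduced with 400 uM NADPH (final) for 5 min at ~22 deg C, then incubated with compound 15 min before 400 uM selenite. A first-read NADPH fluorescence drop versus no-compound background flagged substrates.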
# LDHA block – inhibitors of human lactate dehydrogenase A; activity change, % (values are at about 110 or 230 µM); P00338; 0.15% of 480,000 active; purified LDHA, NADH/diaphorase-resazurin fluorescence; hits give low values; in the data active = activity change below about -30%; inconclusive = mostly about -25% to -30%;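 also: plate controls were DMSO wells for no effect and wells without enzyme for full effect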
#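 Remaining NADH was detected by diaphorase (0.133 mg/mL) converting 37 µM resazurin to fluorescent resorufin, read at 0 and 20 minutes. The preceding 5-minute room-temperature reaction used 2 nM LDHA, 0.2 mM sodium pyruvate and 0.06 mM NADH at pH 7.4.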
# PKM2 act – activators of human pyruvate kinase M2; P14618; purified PKM2, Kinase-Glo ATP luminescence, activation; response scale: 0% is enzyme alone, no compound; Potency, µM (series often up to 57.5 µM), for inactives: top-dose activation, most hits filed as activators; 0.34% of 260,000 active; AID 1631; also: potency is read from the fitted curve at half-maximal effect; nearly all actives have a fitted effect of over 55% in size
#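 Purified hPK-M2 (>95% pure) converted ADP (0.1 mM final) to ATP with 0.5 mM PEP in 50 mM imidazole pH7.2, KCl, MgCl2, Tween 20, BSA; 1 h at room temperature. ATP detected by Kinase-Glo luminescence.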
# mIDH1 inhibitor – human IDH1 R132H inhibition. Potency, µM (highest dose often 76.6 µM), without a hit: top-dose activity change, negative = inhibition, most hits filed as inhibitors. IDH1-R132H enzyme, NADPH consumption, diaphorase/resazurin fluorescence. 0.093% of 390,000 active. O75874; also: potency is read from the fitted curve at half-maximal effect; nearly all actives have a fitted effect of over 65% in size
# Target sequence (O75874 whole entry R132H, stated change not applied): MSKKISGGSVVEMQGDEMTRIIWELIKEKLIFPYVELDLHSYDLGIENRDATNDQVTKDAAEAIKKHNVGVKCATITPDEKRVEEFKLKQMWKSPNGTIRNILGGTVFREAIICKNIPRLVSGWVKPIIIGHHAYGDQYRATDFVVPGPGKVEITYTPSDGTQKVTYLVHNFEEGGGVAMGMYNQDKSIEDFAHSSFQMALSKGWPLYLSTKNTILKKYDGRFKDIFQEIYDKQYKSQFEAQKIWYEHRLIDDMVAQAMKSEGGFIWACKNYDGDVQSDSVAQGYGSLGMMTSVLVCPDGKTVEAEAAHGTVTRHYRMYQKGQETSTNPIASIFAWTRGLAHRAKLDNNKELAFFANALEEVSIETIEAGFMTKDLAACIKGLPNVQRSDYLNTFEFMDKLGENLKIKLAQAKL
#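 IDH1-R132H (0.5 ug/mL dispensed) in pH 7.5 Tris buffer was preincubated 30 min with compound, then given a substrate mix of 0.016 mM NADPH and 2 mM alpha-KG for 80 min at room temperature; remaining NADPH was read by diaphorase/resazurin fluorescence.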
# rTrxR1 inhibitor – rat TrxR1 inhibition; O89049; recombinant rTrxR1, NADPH fluorescence consumption, selenite substrate; Potency, µM (series often up to 114 µM), inactives show top-dose activity change, negative = inhibition, actives largely listed as inhibitors; 1% of 390,000 active; also: potency is read from the fitted curve at half-maximal effect; nearly all actives have a fitted effect of over 65% in size
#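 Rat TrxR1 (90 nM in the dispensed reagent) was pre-reduced with 400 uM NADPH for 5 min at room temperature, then incubated with compound for 15 min. After 400 uM selenite was added, NADPH fluorescence (Ex 340/Em 450 nm) was followed for 8 min.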
# GLS inhibitor – blocks human kidney-isoform glutaminase activity; Potency, µM (highest dose often 45.5 µM), inactives show at the highest dose activity change, negative = inhibition, actives largely listed as inhibitors; AID 624170; GLS enzymatic activity, qHTS titration; 0.21% of 410,000 active; also: potency is read from the fitted curve at half-maximal effect
#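 Two-point fluorescence kinetic (t0, 30 min RT) for hKGA; glutamate detected via glutamate oxidase–HRP–Amplex Red. Substrate: 1 mM L-glutamine solution; buffer 45 mM KH2PO4, pH 8.2.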
# Starred values were filed as active, the others as inactive; ? = inconclusive; . = no result given; ! = a repeat was not active; [ ] = dose if it differs, or a comment. Unless noted, calls follow the shape of the dose curve; as a rule, active = well fitted curve in the direction sought with a large enough effect; inconclusive = small, poorly fitted or top-dose-only effect, or another doubt; inactive = no such curve, though single readings can be large; an effect the other way counts as inactive or inconclusive. Unless noted, % is scaled to controls: 0 for no effect and ±100 for the full control effect.
SMILES,TrxR1 substrate,LDHA block,PKM2 act,mIDH1 inhibitor,rTrxR1 inhibitor,GLS inhibitor
COc1cc(CNC2CN3CCC2CC3)ccc1OCc1c(F)cccc1Cl (stereo not drawn),.,4,.,.,.,.
CCN(CC)C(=O)c1ccc2c(c1)C1C(Cl)C(Sc3ccccc3[N+](=O)[O-])CC1C(C(=O)O)N2 (stereo not drawn),4%,2,-15%,-3%,50µM*,?
Cc1cc(/C=C2\C(=O)NC(=S)N(C)C2=O)c(C)n1C1CCCCC1,-2%,3,2%,-1%,?,-3%
Cc1ccc(N2C(=O)NC(=O)/C(=C\c3cnc(-c4ccccc4)nc3)C2=O)cc1,2%,-18,2%,-4%,3.5µM*,3%
Cn1ncnc2c(=O)n(C)c(=O)nc1-2,40µM*,25,-13%,28%,?,-9%
Cn1c[n+](C)cc1C(O)c1ccccc1 (stereo not drawn),-8%,-61*!,-1%,0%,13%[57.1 µM],1%
COc1ccc(C[C@H]2NC[C@H](O)[C@H]2OC(C)=O)cc1,6%,-11,.,-2%,40µM*,-3%
COc1ccc(OC)c(N2C(=O)NC(=O)/C(=C\c3ccc([N+](=O)[O-])s3)C2=O)c1,-9%[57.1 µM],20,3%,13%,?,10µM*
CCOC(=O)c1c(/N=C/C2C(=O)NC(=S)NC2=O)sc2c1CCC2,-4%[57.1 µM],6,11%,0%,18µM*,0%
CC1=NN(c2ccccc2)C(=O)/C1=C/c1c(O)[nH]c(=S)[nH]c1=O,?,-9,-1%,-9%,18µM*,60%
CCN1C(=O)C(=C2C=C(C)OC(C)=C2)C(=O)N(CC)C1=S,6%,-8,7%,1%,16%,1%
O=[N+]([O-])/C=C\c1ccc2c(c1)OCO2,.,8,.,.,.,.
Cc1cc2c(C(C)C)c(O)c(O)c(C=O)c2c(O)c1-c1c(C)cc2c(C(C)C)c(O)c(O)c(C=O)c2c1O,?,-14,?,.,40µM*,?
CCCCNC(=O)NC(=O)CCl,.,8,.,.,.,.
COc1ccc(N2C(=O)/C(=C/c3ccc(C)o3)C(=O)NC2=S)c(OC)c1,-2%,10,23%,-2%,14µM*,?
CCOc1ccccc1CN1CCN(c2ccccc2)CC1,.,5,.,.,.,.
C[N+](C)(C)CC(=O)O,-2%[57.1 µM],-8,.,3%,27µM*!,0%
COc1ccc(CN2CCN(Cc3ccccc3OC)CC2)cc1,9%,-37*,.,-4%,25%,0%
O=C1NC(=O)C(=Cc2ccccc2[N+](=O)[O-])C(=O)N1,6%,-17,.,0%,7.9µM*,-4%
O=C1NC(=O)C(=Cc2cc3c(cc2[N+](=O)[O-])OCO3)C(=O)N1,9%,4,-3%,4%,8.9µM*,-5%
C1NC2CC3CC1CC(C3)C2,.,-2,.,.,.,.
COC(=O)[C@H]1C[C@@H]1[C@H](NP(=O)(c1ccccc1)c1ccccc1)c1ccccc1,5%,-1,-5%,12%,13%[57.1 µM],1%
CCN1C(=O)C(O)(C(F)(F)F)c2cc(C(O)(C(=O)OC)C(F)(F)F)ccc21 (stereo not drawn),.,-1,.,.,.,.
COc1ccc(CCN)cc1OC,6%[57.1 µM],4,-17%,6%,4%[57.1 µM],5%
COC(=O)[C@@H]1[C@@H](C(=O)OC)C2(c3ccccc3-c3ccccc32)N(c2ccc(Cl)cc2)N1C#N,-3%,-7,7%,-18%,11µM*,10%
C=CCn1c(O)c(C=Nc2ccc(F)cc2)c(=O)[nH]c1=O,-6%,-9,0%,-3%,6%,18%
COC[C@H]1OC(=O)c2coc3c2[C@@]1(C)C1=C(C3=O)C2CCC(=O)[C@@]2(C)C[C@H]1OC(C)=O (stereo partly drawn),15%[57.1 µM],43,.,.,15µM*!,.
